This passage reports cytotoxicity call results from the antibiotic and cytotoxicity screens of Wong et al. (2023).

Hit rate of the full screen: of about 39,000 compounds, about 3,300 (8.5%) were called active. Many of the other results were omitted from the sample, so actives are more common in it than they were.

In the experiment the test system is HepG2. Briefly: cytotoxicity call (relative viability < 0.9). Conditions: 10 µM.
For the compound `Nc1ncnc2c1ncn2[C@H]1O[C@@H](COP(=O)(O)OP(=O)(O)OP(=O)(O)O)[C@@H](O)[C@@H]1O`, the cytotoxicity call is “inactive”. The value for `CC(C)CC#Cc1cnc2c(c1)C(=O)N([C@H](C)CO)C[C@H](C)[C@H](CN(C)S(=O)(=O)c1cn(C)cn1)O2` was “inactive”; that for `COc1ccc(S(=O)(=O)Nc2ccc3c(c2)C(=O)N([C@@H](C)CO)C[C@H](C)[C@@H](CN(C)C(=O)Nc2cccc4ccccc24)OCCCC[C@H](C)O3)cc1` was “inactive”; that for `C=CCC[C@@H](Cc1ccc(F)cc1)C(=O)OC[C@@H](Cc1c[nH]c2ccccc12)NC(=O)[C@@H](CC=C)CC(=O)N[C@@H](CO)Cc1ccccc1` was “inactive”. Turning to `C[C@H](CO)N1C[C@H](C)[C@H](CN(C)C(=O)c2cccnc2)Oc2cc(C#CC3(O)CCCC3)ccc2S1(=O)=O`, the cytotoxicity call was “inactive”. The value for `O=C(CN1CCOCC1)N[C@H]1CC[C@@H](CCNC(=O)Nc2cc(F)ccc2F)O[C@H]1CO` was “inactive”. The value for `COc1ccc(S(=O)(=O)Nc2ccc3c(c2)C(=O)N([C@@H](C)CO)C[C@@H](C)[C@@H](CN(C)C(=O)Nc2cccc4ccccc24)O3)cc1` was “inactive”. Then `COc1ccc(CN(C)C[C@@H]2OCCCC[C@@H](C)Oc3ccc(NS(=O)(=O)c4c(C)noc4C)cc3C(=O)N([C@H](C)CO)C[C@H]2C)cc1`, with “inactive”. As for `C[C@@H]1CN([C@H](C)CO)C(=O)c2cccc(NC(=O)Nc3ccc(C(F)(F)F)cc3)c2O[C@@H]1CN(C)Cc1ccc(C(F)(F)F)cc1`, the cytotoxicity call is “active”.

Consider `Cc1cc(C(=O)O)cc(S(N)(=O)=O)c1`, for which the cytotoxicity call was “active”. With `C=CCC[C@@H](Cc1ccc(F)cc1)C(=O)OC[C@@H](Cc1c[nH]c2ccccc12)NC(=O)[C@H](CC=C)CC(=O)N(CCO)Cc1ccccc1`, the cytotoxicity call is “active”.

On to `C[C@@H]1CCCCO[C@@H](CN(C)S(C)(=O)=O)[C@H](C)CN([C@@H](C)CO)C(=O)c2cc(N(C)C)ccc2O1`, for which the cytotoxicity call was “inactive”. Then `C[C@H](CO)N1C[C@H](C)[C@@H](CN(C)Cc2ccc(C(=O)O)cc2)Oc2ccc(NC(=O)Nc3ccc(C(F)(F)F)cc3)cc2C1=O`, with “inactive”; and `CC(C)=CCc1c2c(c3occ(-c4ccc(O)c(O)c4)c(=O)c3c1O)C=CC(C)(C)O2`, with “active”. Then `C[C@H]1CCCCO[C@@H](CN(C)Cc2ccc(C(=O)O)cc2)[C@@H](C)CN([C@@H](C)CO)C(=O)c2cc(NC(=O)Nc3ccc(F)cc3)ccc2O1`, with “inactive”. Then `C[C@H](CO)N1C[C@H](C)[C@@H](CN(C)Cc2ccncc2)OCCCC[C@H](C)Oc2ccc(NC(=O)NC3CCCCC3)cc2C1=O`, with “inactive”; and `C[C@@H]1CN([C@@H](C)CO)S(=O)(=O)c2ccc(C#Cc3ccccc3)cc2O[C@@H]1CN(C)C(=O)CN(C)C`, with “active”; and `C[C@@H]1CCCCO[C@H](CN(C)CC2CCCCC2)[C@@H](C)CN([C@H](C)CO)C(=O)c2cc(NS(=O)(=O)c3ccc(Cl)cc3)ccc2O1`, with “inactive”. Take `NCc1ccc(Br)s1`: the cytotoxicity call was “inactive”. Regarding `C[C@@H]1CCCCO[C@@H](CN(C)C(=O)CCC(F)(F)F)[C@@H](C)CN([C@@H](C)CO)C(=O)c2cc(NC(=O)Nc3ccc4c(c3)OCO4)ccc2O1`, the cytotoxicity call was “inactive”. `C[C@@H]1CN([C@@H](C)CO)C(=O)c2cc(NC(=O)Nc3ccccc3)ccc2O[C@@H](C)CCCCO[C@H]1CN(C)Cc1ccc(Cl)c(Cl)c1`: the cytotoxicity call was “inactive”.

Take `C[C@H]1CN([C@@H](C)CO)C(=O)Cc2cc(NC(=O)Nc3ccccc3)ccc2O[C@@H]1CN(C)Cc1ccc(Cl)c(Cl)c1`: the cytotoxicity call is “active”. Then `O=C(N[C@H]1CC[C@H](CCNS(=O)(=O)c2ccc(F)cc2)O[C@H]1CO)C1CC1`, with “inactive”.
